# Laboratory results published in PubChem BioAssay (NCATS).
# Results filed as inconclusive are left out. A number with no mark means an inactive call. Activity calls are given as the source filed them. The call rests on the fitted dose curve; in most records, active means well fitted inhibition curve with a large enough effect; inconclusive means small, poorly fitted or top-dose-only effect; inactive means no such curve, though single readings can be large or run the other way.
# System: Zika virus NS2B-NS3 protease (linked construct)
# Test: Primary screen NINDS Rhodamine qHTS for Zika virus inhibitors (AID 1347160); further: nearly all actives have a fitted effect of over 55% in size
# Settings: purified NS2B-NS3 protease, Rhodamine110 substrate fluorescence; series mostly up to 57.1 µM; activity change, negative = inhibition: at the top concentration
# Method in brief: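 Aprotinin served as in-plate control. Conditions: 25 nM linked NS2B-NS3, pH 8.0 Tris buffer, titrated compounds, 15 min preincubation and 15 min reaction with 1.5 microM Rhod110 substrate at room temperature.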
# On the % scale 0 is the no-effect control and ±100 the full control effect; potency means the concentration at half of the fitted maximal effect.
Compound,outcome,"activity change, negative = inhibition",Potency
CCC(C)C(=O)O[C@H]1CCC=C2C=C[C@H](C)[C@H](CC[C@@H](O)C[C@@H](O)CC(=O)O)[C@H]21 (some centres undefined),inactive [at 33.1 µM],–,–
O=C(Nc1ccc(-c2ccncc2)cc1)N[C@H](CO)c1ccccc1,–,20.8%,–
Cn1nnc(-c2ccc(-c3ccc(N4C[C@H](CO)OC4=O)cc3F)cn2)n1,–,14.9%,–
CC1(C)CCC[C@]2(C)[C@H]3CC(=O)O[C@]3(C)CC[C@@H]12,–,-15.8%,–
C[C@@H]1O[C@@H](O[C@H]2[C@H](O)[C@@H](O[C@@H]3O[C@H](CO)[C@@H](O)[C@H](O[C@@H]4O[C@H](CO)[C@@H](O)[C@H](O)[C@H]4O)[C@H]3O)[C@H](O[C@H]3CC[C@@]4(C)C(=CC[C@@H]5C4CC[C@@]4(C)C5C[C@@H]5OC6(CC[C@@](C)(CO[C@@H]7O[C@H](CO)[C@@H](O)[C@H](O)[C@H]7O)O6)[C@@H](C)[C@@H]54)C3)O[C@@H]2CO)[C@H](O)[C@H](O)[C@H]1OC1OC(CO)C(O)C(O)C1O (some centres undefined),–,-10.4% [at 10.7 µM],–
CC1(C)CC[C@]23CO[C@@]4(CCC5[C@@]6(C)CC[C@H](O[C@@H]7OC[C@H](O[C@@H]8O[C@H](CO)[C@@H](O)[C@H](O)[C@H]8O)[C@H](O)[C@H]7O[C@@H]7O[C@H](CO)[C@@H](O[C@@H]8O[C@H](CO)[C@@H](O)[C@H](O)[C@H]8O)[C@H](O)[C@H]7O)[C@@](C)(CO)C6CC[C@@]5(C)[C@]4(C)C[C@H]2OC2OCC(O)C(O)C2O)C3C1 (some centres undefined),inactive [at 10.7 µM],–,–
CCCC(=O)O[C@@H]1[C@@H]2[C@@H](OC(C)=O)[C@]3(C)C(=O)[C@H]4[C@@H](OC(C)=O)C(C)(C)C[C@H]4[C@]3(C)C(=O)[C@@]2(OC(C)=O)C[C@@H]1C,–,12.7% [at 33.1 µM],–
O=C(O)CCCCCC[C@H]1C(=O)NC(=O)N1CC[C@@H](O)C1CCCCC1,inactive,–,–
CC(C)N(CCCCOCC(=O)NS(C)(=O)=O)c1cnc(-c2ccccc2)c(-c2ccccc2)n1,–,–,28.2 µM (active)
CNC(=S)NS(=O)(=O)c1cc(CCNC(=O)c2cc(Cl)ccc2OC)ccc1OC,–,-4.14%,–
O=C1NC(Cc2c[nH]c3ccccc23)C(=O)NC1Cc1cnc[nH]1 (centres undefined),–,18.2% [at 33.1 µM],–
C[C@@H]1C[C@@H](O)[C@@]23CO[C@@H](O)[C@@H]2CCC[C@@H]3[C@@]12C[C@@H](c1ccoc1)OC2=O,–,-5.19% [at 33.1 µM],–
OC[C@@]1(O)CO[C@@H](OC[C@H]2O[C@@H](Oc3c[nH]c4ccccc34)[C@H](O)[C@@H](O)[C@@H]2O)[C@@H]1O,inactive [at 33.1 µM],–,–
CC(C)C[C@H](CC(=O)NO)C(=O)N[C@@H](Cc1ccc2ccccc2c1)C(=O)N[C@@H](C)C(=O)NCCN,–,7.17%,–
CCOc1cc(N2CCC(O)CC2)ccc1Nc1ncc2c(n1)N(C1CCCC1)CCC(=O)N2C,–,28.5%,–
O=C1OCC(c2ccccc2)=C1Cc1ccccc1,inactive,–,–
O=C(/C=C/c1cccc(S(=O)(=O)Nc2ccccc2)c1)NO,–,6.81% [at 33.1 µM],–
Cc1cc(Cl)ccc1COc1ccnn1-c1cc(C(=O)O)ccn1,–,-5.63%,–
CC(=O)NCC(=O)N1C2CCC1c1cc(Nc3ncc(C(F)(F)F)c(NC4CCC4)n3)ccc12 (centres undefined),–,14.4%,–
COc1ccc(-c2ccc(-c3cn(C(=O)N4CCCCC4c4ccccc4)nn3)cc2)cc1 (centres undefined),–,-1.56%,–

Compound,outcome,"activity change, negative = inhibition",Potency
O=[N+]([O-])c1cccc2[nH]c(CNc3nc(N4CCOCC4)nc4c3ncn4-c3ccsc3)nc12,–,3.68%,–
CC(C)CC1NC(=O)C2CC3(O)c4ccccc4NC3N2C1=O (centres undefined),inactive [at 33.1 µM],–,–
C/C(=C\CCC(C)CCO)C(=O)OC1(C)CCC2C(C(=O)O)=COC(OC3OC(CO)C(O)C(O)C3O)C21 (centres undefined),–,-1.86% [at 33.1 µM],–
Cc1cc(Nc2ncc3cc(-c4c(Cl)cccc4Cl)c(=O)n(C)c3n2)ccc1F,–,9.74%,–
CC(=O)OC[C@@]12C(=O)C[C@@H](C)[C@]3(C[C@@H](c4ccoc4)O[C@H]3OC(C)=O)[C@H]1CCC[C@]21CO1,–,-0.716% [at 33.1 µM],–
CC12CCC3c4ccc(OC5OC(C(=O)O)C(O)C(O)C5O)cc4CCC3C1CCC2O (centres undefined),–,17.7%,–
COc1cc2ncnc(N3CCC(Oc4cnc5ccccc5n4)C3)c2cc1OC (centres undefined),inactive,–,–
COc1c(C)c(OCC(O)C(C)(C)O)cc2c1COC2=O (centres undefined),–,-1.74%,–
O=C(NCc1ccc(F)cc1)C(=O)c1c[nH]c2ccccc12,–,-0.66%,–
Cc1c(C(=O)N2CCOc3ccc(-c4ccc(N)nc4)cc3C2)ccc(S(C)(=O)=O)c1F,inactive,–,–
C/C=C/C(O)C1OC(=O)CC1Nc1ccc(C(=O)O)cc1 (centres undefined),–,-4.34%,–
COc1cc(NC(=O)Nc2cccc(CNC(=O)O[C@H]3CCOC3)c2)ccc1-c1cnco1,–,-0.451%,–
CC1=CC(=O)CC(C)(CO)C1(O)/C=C/C(C)O[C@@H]1O[C@H](CO)[C@@H](O)[C@H](O)[C@H]1O (some centres undefined),inactive [at 33.1 µM],–,–
C=CC(=O)Nc1cccc(Nc2nc(Nc3ccc(N4CCN(C(C)=O)CC4)cc3OC)ncc2C(F)(F)F)c1,inactive,–,–
CC1CCC2(C(=O)O)CCC3(C)C(=CCC4C5(C)CCC(OC(=O)/C=C/c6ccccc6)C(C)(C)C5CCC43C)C2C1C (centres undefined),inactive [at 15.1 µM],–,–
CCOC(=O)C(CCc1ccccc1)NC1CSC(c2cccs2)CN(CC(=O)O)C1=O (centres undefined),–,9.4%,–
C[C@@H]1O[C@@H](O[C@@H]2[C@@H](O)[C@H](O[C@H]3CC[C@@]4(C)C(CC[C@]5(C)C4CC=C4[C@@H]6CC(C)(C)CC[C@]6(C(=O)O[C@@H]6O[C@H](CO)[C@@H](O)[C@H](O)[C@H]6O)CC[C@]45C)C3(C)C)O[C@H](C(=O)O)[C@H]2O)[C@H](O)[C@H](O)[C@H]1O (some centres undefined),–,-3.46% [at 15.1 µM],–
CC(C)C(C(=O)N(C)C(C)C(N)=O)N(C)C(=O)C1CCCN1C(=O)/C=C/C=C/C(O)C(C)O (centres undefined),–,31.7% [at 33.1 µM],–
CC(=O)NC1=NN(C(C)=O)C(C)(c2ccccc2)S1 (centres undefined),–,25.7%,–
